# Data reported in the supplement of paper PMC6555819.
# Assays:
# Assay in all cases: PBM binding z-score (relative to random genomic background probes); higher = stronger binding; sequences stand for … in GC…GCGATTGACAGCGTAGAATGAAGG
# [1] = system: FXR:RXRa (NR concentration 270 nM, RXRa partner concentration 90 nM)
# In short: (§1)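 Binding buffer was PBS pH 7.4 with 2% milk, 0.02% Triton X-100, 1 mM DTT, 0.2 mg/mL BSA and 0.4 mg/ml salmon testes DNA. In it, ligand-free nuclear receptor dimers were incubated 1 h on custom Agilent 4×180K protein-binding microarrays carrying double-stranded probes. Antibodies against each partner (one per run) detected binding, and z-scores were calculated against random background probes after regression normalization of scanned fluorescence.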
# [2] = system: LXRa:RXRa (NR concentration 270 nM, RXRa partner concentration 90 nM)
# In short: as §1
# [3] = system: LXRa homodimer (NR concentration 270 nM)
# In short: as §1
# [4] = system: LXRb:RXRa (NR concentration 270 nM, RXRa partner concentration 90 nM)
# In short: as §1
# [5] = system: LXRb homodimer (NR concentration 270 nM)
# In short: as §1
# [6] = system: PPARa:RXRa (NR concentration 270 nM, RXRa partner concentration 90 nM)
# In short: as §1
# [7] = system: PPARg:RXRa (NR concentration 180 nM, RXRa partner concentration 90 nM)
# In short: as §1
# [8] = system: PPARg:RXRa 270nM:90nM, anti-RXR (NR concentration 270 nM, RXRa partner concentration 90 nM)
# In short: as §1
# [9] = system: PPARg:RXRa 30nM:10nM, anti-RXR (NR concentration 30 nM, RXRa partner concentration 10 nM)
# In short: as §1
# [10] = system: PPARg:RXRa 90nM:30nM, anti-RXR (NR concentration 90 nM, RXRa partner concentration 30 nM)
# In short: as §1
# [11] = system: PPARg:RXRa DBDmut IVT, anti-RXR (DBD mutation: RXRa K156A/R161A, NR concentration 270 nM, RXRa partner concentration 90 nM)
# In short: as §1
# [12] = system: PPARg:RXRa IVT, anti-PPARg (NR concentration 270 nM, RXRa partner concentration 90 nM)
# In short: as §1
# [13] = system: PPARg DBDmut IVT, anti-PPARg (DBD mutation: PPARg1 K132A/R137A, NR concentration 270 nM)
# In short: as §1
# [14] = system: PPARg homodimer (NR concentration 180 nM)
# In short: as §1
# [15] = system: PXR:RXRa (NR concentration 270 nM, RXRa partner concentration 90 nM)
# In short: as §1
# [16] = system: PXR homodimer (NR concentration 270 nM)
# In short: as §1
# [17] = system: RARa:RXR (NR concentration 270 nM, RXRa partner concentration 90 nM)
# In short: as §1
# [18] = system: RARa homodimer (NR concentration 270 nM)
# In short: as §1
# [19] = system: RARb:RXRa (NR concentration 270 nM, RXRa partner concentration 90 nM)
# In short: as §1
# [20] = system: PPARg DBDmut:RXRa IVT, anti-PPARg (DBD mutation: PPARg1 K132A/R137A, NR concentration 270 nM, RXRa partner concentration 90 nM)
# In short: as §1
Sequence,PBM binding z-score [1],PBM binding z-score [2],PBM binding z-score [3],PBM binding z-score [4],PBM binding z-score [5],PBM binding z-score [6],PBM binding z-score [7],PBM binding z-score [8],PBM binding z-score [9],PBM binding z-score [10],PBM binding z-score [11],PBM binding z-score [12],PBM binding z-score [13],PBM binding z-score [14],PBM binding z-score [15],PBM binding z-score [16],PBM binding z-score [17],PBM binding z-score [18],PBM binding z-score [19],PBM binding z-score [20]
CGAACTAGGTCACCAGGACACTGAAGAGGTTGGA,3.92,2.61,0.155,1.95,-0.211,5.31,8.46,7.07,4.81,6.92,8.03,8.93,1.04,1.58,2.02,0.353,2.73,0.625,4.22,–
AGAATGAGGTTATACGTAGGTCAGGGAAGAAAGT,3.33,4.18,1.07,3.2,0.0984,4.04,2.84,2.74,0.859,2.05,3.82,2.92,0.81,3.44,–,0.992,4.71,0.747,3.19,1.18
ATATGTAGGTTAGGGTCATTCATAAAGTAGGGAA,5.45,4.03,1.6,4.64,1.55,5.93,8.24,6.58,4.58,6.47,6.2,7.14,4.07,4.85,4.73,2.83,4.99,2.19,3.63,–
ATATGTAGGTTAGGGTCATTGAGAAAGTAGGGAA,4.91,4.11,1.17,4.32,2.74,5.89,7.58,6.31,4.39,5.93,6.25,6.47,1.4,2.67,4.2,1.72,4.69,2.38,3.59,–
ATATGTAGGTTACATGCGGGTCATTCAGGCTATG,2.21,4.55,0.959,2.66,0.785,4.22,5.9,5.3,2.6,4.65,7.67,7.33,2.03,1.57,–,1.11,3.24,0.618,2.01,2.78
CCTAGTTGGTCAGGAGGTCACATACCGGATATGA,3.32,3.13,1.66,3.16,0.594,3.7,3.11,3.14,1.32,2.95,1.64,3.39,0.388,2.7,–,1.16,3.9,2.01,3.37,0.476
CGAACTAGGTCACCAAGACAGTGAAGAGGTTGGA,3.75,1.93,-0.0683,1.32,-0.272,5.11,8.16,6.46,4.53,6.57,7.83,8.54,0.905,1.16,1.14,-0.2,1.99,0.703,4.07,–
TCTCGGAGGACACGAAAGGTGAGAGCTCGACATC,0.988,0.364,-0.458,-0.112,-0.994,1.22,0.346,1.01,2.1,1.25,1.27,0.956,-0.811,0.673,–,-0.496,1.05,-0.329,2.26,-0.191
CGTCTAAGTTCAAGGTAACGTAACAGAAAGCAGC,4.08,3.47,1.01,2.01,0.51,3.18,1.39,2.11,0.885,1.69,0.796,1.09,0.258,1.64,–,2.9,2.09,0.625,3.79,0.251
CGAACTAGGTCACCAGGACAGTGTAGAGGTTGGA,4.04,2.35,-0.0613,1.77,-0.589,5.08,8.54,6.85,4.68,6.46,8.42,8.73,1.75,2.71,1.58,-0.179,2.54,0.514,4.1,–
AGTCAAAGTTCAGGACGAGGTCACGTAAAGCACG,6.35,5.87,4.71,4.87,0.736,5.46,6.17,6.26,2.76,4.97,0.746,3.73,0.7,5.05,–,7.95,–,2.01,–,0.593
ATAGGTAGGTTAGGGTCATTCAGAAAGTAGGGAA,5.28,4.39,2.09,4.8,2.83,5.26,5.56,4.89,2.63,4.2,3.34,4.16,1.6,3.27,5.14,3.11,5.48,3.2,4,–
AGTCAAAGTTCTTCTAGGTAACGTAAGATATGCT,0.261,-0.366,0.0883,-0.0374,0.0414,0.304,0.844,1.16,0.354,0.549,0.515,1.89,1.12,0.188,–,0.42,0.106,0.636,0.948,0.999
CGAACTGGGTCAAAGGACAGTGAAAGGCGACGTA,3.03,1.55,-0.452,1.37,-0.785,5.23,10.1,8.57,7.98,9.33,7.3,7.89,-0.0176,0.919,1.21,-0.282,2.12,-0.262,3.44,–
ACTAGTGGGTCAGCTGAGGTCACACACAATTCGG,4.98,5.49,2.88,4.54,0.173,4.9,6.38,5.68,3.12,4.86,6.51,6.96,0.986,4.18,–,1.68,5.69,1.85,4.45,1.71
CGTCCAAGGTCAATGCGAGGTCAGTGAAAGCATT,7.21,6.04,4.28,5.1,1.25,5.46,4.59,4.98,1.48,3.65,3.2,4.05,-0.0151,6.13,–,4.68,–,1.33,5.4,0.262
